Experiment in all cases: NCI-60 one-dose screen, 48 h (100 = growth as untreated, 0 = no growth, -100 = all killed)
One assay relates to T-47D breast. The settings on record: 10 µM unless noted.
The test system of another assay is BT-549 breast. The settings on record: 10 µM unless noted.
The subject of another assay is MDA-MB-435 melanoma. The settings on record: 10 µM unless noted.
In a further assay the test system is SW-620 colon. The following applies: 10 µM unless noted.
A further assay relates to MCF7 breast.
For the next assay, the system named is HCT-116 colon. The settings on record: 10 µM unless noted.
In the next assay the test system is HCC-2998 colon. The settings on record: 10 µM unless noted.
The next assay concerns KM12 colon. The following applies: 10 µM unless noted.

Where “and” joins values, the source holds several entries; their conditions need not be identical. Equal entries are not always repeated. Compounds without any hit were thinned out: in the full panel of roughly 83,000, 20% have a hit.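 For each line, cells grew in 96-well plates with the test compound present at a single concentration for 48 hours.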 Calls of active or inactive are those of the source. The calls were made as follows: active = growth percent below 10; inactive = the rest.

On to `OCC1OC(O)C(O)C(O)C1O` (configuration not stated), for which the growth was 102% (inactive) in the assay on T-47D breast; 110% (inactive) in the assay with BT-549 breast; 113% (inactive) with MDA-MB-435 melanoma; 96.9% (inactive) in the assay on SW-620 colon; 82.6% (inactive) in the assay on MCF7 breast (10 µM unless noted); 104% (inactive) in the assay on HCT-116 colon. In addition, the growth with HCC-2998 colon is 94% (inactive); with KM12 colon, 128% (inactive).

For `Oc1ccc(Cc2ccccc2Cl)c(O)c1`, the growth in the assay on T-47D breast is 83.9% (inactive); in the assay with BT-549 breast, 99.2% (inactive); with MDA-MB-435 melanoma, 107% (inactive); in the assay on SW-620 colon it was 97.1% (inactive); with MCF7 breast (10 µM unless noted), 119% (inactive); with HCT-116 colon it was 96.6% (inactive). In addition, in the assay with HCC-2998 colon, the growth is 91.3% (inactive).

Turning to `C/C(=C\c1ccccc1)c1ccccn1`, the growth with T-47D breast is 94.7% (inactive); with BT-549 breast, 110% (inactive); in the assay on MDA-MB-435 melanoma, 118% (inactive); in the assay on SW-620 colon, 105% (inactive); with MCF7 breast (10 µM unless noted), 68.4% (inactive); in the assay with HCT-116 colon it was 101% (inactive). For the same compound, the growth is 117% (inactive) with HCC-2998 colon and 95.5% (inactive) with KM12 colon.

As to `O=C(O)CCCl`, the growth was 110% (inactive) with T-47D breast; 113% (inactive) with BT-549 breast; 109% (inactive) in the assay with MDA-MB-435 melanoma; 105% (inactive) in the assay with SW-620 colon; 97.5% (inactive) with MCF7 breast (10 µM unless noted); 94.8% (inactive) in the assay on HCT-116 colon. Also, the growth is 104% (inactive) in the assay on HCC-2998 colon and 106% (inactive) in the assay with KM12 colon.

With `O=C1C=C(Nc2ccccc2)c2ccccc2C1=O`, the growth is 77.2% (inactive) and 102% (inactive) in the assay with T-47D breast; 84.3% (inactive) and 100% (inactive) with BT-549 breast; -88% (active) and 99% (inactive) with MDA-MB-435 melanoma; 31.5% (inactive) and 94% (inactive) in the assay with SW-620 colon; 12.9% (inactive) and 78.4% (inactive) with MCF7 breast (10 µM unless noted); 6.58% (active) and 92.8% (inactive) in the assay with HCT-116 colon. In addition, the growth with HCC-2998 colon is 54.3% (inactive) and 90.5% (inactive); in the assay with KM12 colon it was 65.6% (inactive) and 84.4% (inactive).

In the case of `O=c1n(CC2CO2)c(=O)n(CC2CO2)c(=O)n1CC1CO1` (configuration not stated), the growth with T-47D breast was 53.5% (inactive); in the assay with BT-549 breast, 77.1% (inactive); in the assay with MDA-MB-435 melanoma, 82.9% (inactive); in the assay on SW-620 colon it was 75.5% (inactive); in the assay on MCF7 breast (10 µM unless noted), 42.5% (inactive); in the assay with HCT-116 colon it was 73.9% (inactive). For the same compound, the growth was 94.8% (inactive) in the assay with HCC-2998 colon and 90.3% (inactive) in the assay with KM12 colon.

Consider `Cc1ccc(S(=O)(=O)c2ccccc2)cc1`, for which the growth in the assay with T-47D breast is 49.7% (inactive); in the assay on BT-549 breast it was 36.6% (inactive); in the assay with MDA-MB-435 melanoma it was -49.8% (active); in the assay with SW-620 colon, 11.6% (inactive); in the assay on MCF7 breast (10 µM unless noted) it was 20.9% (inactive); with HCT-116 colon it was 18.8% (inactive). Moreover, the growth was 51.6% (inactive) in the assay on HCC-2998 colon and 25.5% (inactive) with KM12 colon.

`CCCCCCCCCCNC(=O)CI`: the growth is -21.1% (active) with T-47D breast; -87% (active) with BT-549 breast; 9.57% (active) in the assay on MDA-MB-435 melanoma; -33.9% (active) with SW-620 colon; 10.7% (inactive) in the assay on MCF7 breast (10 µM unless noted); -28.3% (active) in the assay on HCT-116 colon. The values for the growth with HCC-2998 colon and with KM12 colon were 98.4% (inactive) and 55.3% (inactive), respectively.

Consider `COc1ccc(N/C=C/C2=[N+](C)c3ccccc3C2(C)C)c(OC)c1`, for which the growth with T-47D breast was 89.5% (inactive); in the assay with BT-549 breast it was 89.3% (inactive); in the assay with MDA-MB-435 melanoma it was 95% (inactive); in the assay with SW-620 colon, 92.7% (inactive); in the assay with MCF7 breast (10 µM unless noted) it was 87.7% (inactive); in the assay on HCT-116 colon, 88.8% (inactive). Also, the growth in the assay on HCC-2998 colon was 98.4% (inactive); with KM12 colon it was 103% (inactive).

`CC(C)NC(=O)N/C=C(\C#N)C(N)=O`: the growth in the assay with T-47D breast is 101% (inactive); with BT-549 breast, 92.1% (inactive); in the assay on MDA-MB-435 melanoma, 92.6% (inactive); in the assay with SW-620 colon it was 93.4% (inactive); with MCF7 breast (10 µM unless noted), 102% (inactive); in the assay with HCT-116 colon it was 90.9% (inactive). Moreover, the figures for the growth in the assay with HCC-2998 colon and with KM12 colon were 97.5% (inactive) and 92.7% (inactive), respectively.

On to `CCCCOC(=O)/C=C\C(=O)NC(N)=O`, for which the growth is 60.4% (inactive) with T-47D breast; 63.5% (inactive) in the assay with BT-549 breast; 99.4% (inactive) in the assay with MDA-MB-435 melanoma; 57.1% (inactive) in the assay with SW-620 colon; 81.1% (inactive) in the assay with MCF7 breast (10 µM unless noted); 80.1% (inactive) with HCT-116 colon. In addition, the growth in the assay on HCC-2998 colon was 108% (inactive); with KM12 colon, 106% (inactive).

With `Cc1ccc(=O)[nH]n1`, the growth was 109% (inactive) and 95.4% (inactive) in the assay with T-47D breast; 112% (inactive) and 113% (inactive) in the assay with BT-549 breast; 113% (inactive) in the assay on MDA-MB-435 melanoma; 102% (inactive) and 103% (inactive) in the assay on SW-620 colon; 101% (inactive) and 96.2% (inactive) in the assay on MCF7 breast (10 µM unless noted); 107% (inactive) in the assay on HCT-116 colon. In addition, the growth in the assay with HCC-2998 colon was 98.2% (inactive) and 107% (inactive); with KM12 colon it was 103% (inactive) and 101% (inactive).

Turning to `CC1(C)COC(=S)N1`, the growth in the assay with T-47D breast is 99.9% (inactive); in the assay with BT-549 breast, 102% (inactive); in the assay on MDA-MB-435 melanoma, 101% (inactive); with SW-620 colon, 109% (inactive); in the assay on MCF7 breast (10 µM unless noted), 105% (inactive); in the assay with HCT-116 colon it was 105% (inactive). For the same compound, the growth in the assay on HCC-2998 colon is 106% (inactive); with KM12 colon, 112% (inactive).

For `O=C(/C=C/c1ccccc1)c1ccccc1`, the growth is 64.6% (inactive) with T-47D breast; 126% (inactive) in the assay with BT-549 breast; 76.6% (inactive) with MDA-MB-435 melanoma; 86.6% (inactive) in the assay with SW-620 colon; -2.52% (active) with MCF7 breast (10 µM unless noted); 6.71% (active) with HCT-116 colon. In addition, the figures for the growth with HCC-2998 colon and in the assay on KM12 colon were 120% (inactive) and 33.3% (inactive), respectively.

Take `CC1CCC2(C(=O)O)CCC3(C)C(=CCC4C5(C)CCC(O)C(C)(C)C5CCC43C)C2C1C` (configuration not stated): the growth with T-47D breast is 49% (inactive) and 77.2% (inactive); with BT-549 breast, 263% (inactive) and 102% (inactive); with MDA-MB-435 melanoma it was 59.8% (inactive) and 103% (inactive); with SW-620 colon it was 15.2% (inactive) and 98.2% (inactive); in the assay on MCF7 breast (10 µM), 84.3% (inactive) and 93.3% (inactive); with MCF7 breast (100 µM), -56.5% (active) and -70% (active). Besides, the growth with HCT-116 colon is 6.37% (active) and 85.7% (inactive); in the assay on HCC-2998 colon, -29% (active) and 91.4% (inactive); in the assay with KM12 colon, 59.6% (inactive) and 85.7% (inactive).

Turning to `O=c1[nH]cnc2c1ncn2C1OC(CO)C(O)C1O` (configuration not stated), the growth in the assay with T-47D breast is 103% (inactive) and 107% (inactive) and 90.2% (inactive); with BT-549 breast, 103% (inactive) and 123% (inactive) and 109% (inactive); in the assay on MDA-MB-435 melanoma, 121% (inactive) and 98.7% (inactive) and 90.2% (inactive); with SW-620 colon, 107% (inactive) and 113% (inactive) and 89.7% (inactive); in the assay with MCF7 breast (10 µM unless noted) it was 100% (inactive) and 96.8% (inactive) and 95.6% (inactive); in the assay with HCT-116 colon it was 102% (inactive) and 116% (inactive) and 92.9% (inactive). The growth was 102% (inactive) and 113% (inactive) and 127% (inactive) in the assay with HCC-2998 colon; 111% (inactive) and 109% (inactive) in the assay on KM12 colon.

Consider `CCCCNc1ccc(Nc2ccccc2)cc1`, for which the growth in the assay on T-47D breast was 34% (inactive); with BT-549 breast it was 49.7% (inactive); with MDA-MB-435 melanoma it was 71.8% (inactive); with SW-620 colon it was 84.3% (inactive); in the assay on MCF7 breast (10 µM unless noted), 67.3% (inactive); with HCT-116 colon it was 47.9% (inactive). The growth with HCC-2998 colon was 92% (inactive); with KM12 colon it was 66% (inactive).

As to `CN1CNC(=O)NC1`, the growth with T-47D breast was 112% (inactive) and 100% (inactive); in the assay with BT-549 breast, 97.8% (inactive) and 112% (inactive); in the assay with MDA-MB-435 melanoma it was 106% (inactive) and 115% (inactive); in the assay with SW-620 colon, 105% (inactive) and 104% (inactive); in the assay with MCF7 breast (10 µM unless noted), 109% (inactive) and 96.4% (inactive); with HCT-116 colon, 105% (inactive). For the same compound, the growth with HCC-2998 colon was 113% (inactive) and 102% (inactive); in the assay with KM12 colon, 117% (inactive) and 105% (inactive).

As for `Nc1nc(N)c2[nH]cnc2n1`, the growth with T-47D breast is 59.1% (inactive); with BT-549 breast, 96.8% (inactive); in the assay with MDA-MB-435 melanoma, 84.5% (inactive); in the assay on SW-620 colon, 85.9% (inactive); in the assay on MCF7 breast (10 µM unless noted) it was 54.2% (inactive); in the assay with HCT-116 colon it was 90.5% (inactive). Also, the growth in the assay with HCC-2998 colon is 86% (inactive); in the assay on KM12 colon, 107% (inactive).

The values above are taken from PubChem BioAssay (NCI).
